The text below walks through data of PubChem BioAssay (NCATS).

Structures are written as SMILES. Values without a mark were called inactive. Inconclusive results are not listed. Active and inactive are the calls of the source. Unless noted, calls come from the whole dose curve; as a rule, active = well fitted curve in the direction sought with a large enough effect; inconclusive = small, poorly fitted or top-dose-only effect, or another doubt; inactive = no such curve, though single readings can be large; an effect the other way counts as inactive or inconclusive.

For experiment [1], the target named is Cytochrome P450 2C9 (Homo sapiens) (UniProt P11712). Put plainly: qHTS Assay for Inhibitors and Substrates of Cytochrome P450 2C9 (AID 883). For activity change, negative = inhibition: % is set by controls: 0 for no effect and ±100 for the full control effect. Note: nearly all actives have a fitted effect of over 60% in size. Note: potency is the fitted concentration of half-maximal effect. An outline of the steps:
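Human CYP2C9 (10nM) hydroxylated Luciferin-H (100uM, at its KM) to luciferin in 25mM KPO4. Compound was preincubated 10 min at 37C, then NADPH regeneration started a 60 min reaction at 37C. Luminescence was read after detection reagent, normalized to 57uM sulphaphenazole.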

Experiment [2] has as its target ATP-dependent 6-phosphofructokinase (Trypanosoma brucei brucei) (UniProt O15648). Put plainly: qHTS Assay to Find Inhibitors of T. brucei phosphofructokinase: hit validation (AID 492961).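 Note: luminescence reports ADP formed as PFK phosphorylates fructose-6-phosphate with ATP; % is set by controls: 0 for no effect and ±100 for the full control effect.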 An outline of the steps: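 PFK 1.25 nM, F6P 0.5 mM, ATP 0.1 mM, MgCl2 5 mM, 0.1 M TEA pH 8.0, Tween20 0.01%, BSA 0.1%; 45 min RT. ADP-Glo two-step detection, luminescence. qHTS titration; curve fitting with curve-class categorization.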

Experiment [3] has as its system AS120. Put plainly: qHTS profiling for inhibitors of Plasmodium falciparum proliferation (AID 504749).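 Note: 0% = DMSO vehicle and full inhibition = artemisinin control; nearly all actives have a fitted effect of over 60% in size.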 The settings on record: P. falciparum in erythrocytes, SYBR Green DNA, 72 h; series mostly up to 28.7 µM. An outline of the steps:
(§1)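 Fluorescence of SYBR Green-bound parasite DNA, read at 485/535 nm, served as the growth measure. Infected erythrocytes were cultured with compound 72 h; artemisinin (0.29 uM) and DMSO wells defined the normalization range.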
For orientation: qHTS replaces the single test concentration by a dilution series.

In experiment [4] the test system is ATS189. The description is as above. The settings on record: P. falciparum in erythrocytes, SYBR Green DNA, 72 h; series mostly up to 12.8 µM. A digest of the protocol:
as §1

In experiment [5] the test system is CP191. Described as above. The settings on record: P. falciparum in erythrocytes, SYBR Green DNA, 72 h; series mostly up to 12.8 µM. A digest of the protocol: as §1
The subject of experiment [6] is CP237. The description is as above. To be noted: P. falciparum in erythrocytes, SYBR Green DNA, 72 h; series mostly up to 12.8 µM. A digest of the protocol: as §1
Experiment [7] deals with CP238. The experiment is described as above. To be noted: P. falciparum in erythrocytes, SYBR Green DNA, 72 h; series mostly up to 12.8 µM. A digest of the protocol: as §1
Experiment [8] concerns CP247. Described as above. The settings on record: P. falciparum in erythrocytes, SYBR Green DNA, 72 h; series mostly up to 12.8 µM. An outline of the steps: as §1
For experiment [9], the system named is CP265. The experiment is described as above. To be noted: P. falciparum in erythrocytes, SYBR Green DNA, 72 h; series mostly up to 12.8 µM. An outline of the steps:
as §1

Experiment [10] deals with CP269. Described as above. The settings on record: P. falciparum in erythrocytes, SYBR Green DNA, 72 h; series mostly up to 12.8 µM. A digest of the protocol: as §1
Experiment [11] concerns Dd2. The description is as above. To be noted: P. falciparum in erythrocytes, SYBR Green DNA, 72 h; series mostly up to 12.8 µM. An outline of the steps: as §1
The test system of experiment [12] is P93_24. The description is as above. To be noted: P. falciparum in erythrocytes, SYBR Green DNA, 72 h; series mostly up to 12.8 µM. A digest of the protocol:
as §1

Experiment [13] deals with PC26. The description is as above. The settings on record: P. falciparum in erythrocytes, SYBR Green DNA, 72 h; series mostly up to 12.8 µM. An outline of the steps:
as §1

In experiment [14] the test system is PC49. The experiment is described as above. The settings on record: P. falciparum in erythrocytes, SYBR Green DNA, 72 h; series mostly up to 12.8 µM. An outline of the steps: as §1
For experiment [15], the system named is SC27B. The description is as above. To be noted: P. falciparum in erythrocytes, SYBR Green DNA, 72 h; series mostly up to 12.8 µM. A digest of the protocol:
as §1

A short description of experiment [16]: qHTS Assay for Identification of Small Molecule Agonists for Thrombopoietin (TPO) Signaling Pathway (AID 917). Note: % is set by controls: 0 for no effect and ±100 for the full control effect. An outline of the steps: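 Ba/F3 (mouse) + hTPO receptor + GpIIb-promoter luciferase; IL-3 withdrawn overnight; compound + 26 pM TPO (EC50), 24 hrs, 37 C, 5% CO2; Steadylite luminescence, 10 min RT.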
For experiment [17], the target named is Pyruvate kinase (Leishmania mexicana) (UniProt Q27686). Description: qHTS Validation Assay for Inhibitors of Leishmania Mexicana Pyruvate Kinase (AID 945).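 Note: 0% = DMSO only neutral control wells.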 An outline of the steps:
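Luminescent ATP detection (PKLight) after a 1 h room-temperature reaction of 0.2 nM LmPYK E451W mutant with 0.5 mM PEP and 0.1 mM ADP at pH 7.2. Activity is normalized to DMSO-only control wells.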

Experiment [18] has as its target Pyruvate kinase PKM (Homo sapiens) (UniProt P14618). Put plainly: qHTS Assay for Activators of Human Muscle Pyruvate Kinase (AID 954; active = well fitted curve in the direction sought with a large enough effect, not every such curve was filed as active;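 note: 0% = uninhibited enzyme and -100% = no enzyme or full thiadiazolimine inhibition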). An outline of the steps: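 Screening used highly purified human pyruvate kinase M2 under submaximal activity, with PEP at its Km and ADP below Km. After an hour at room temperature, ATP was read by luciferase luminescence.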
The target in experiment [19] is Alpha-galactosidase A (Homo sapiens) (UniProt P06280). Put plainly: Counterscreen for Glucocerebrosidase Inhibitors: qHTS Assay for Human alpha-Galactosidase at pH 4.5 (AID 992). Note: 0% is about no effect. A digest of the protocol:
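Each compound is preincubated briefly with 2 nM enzyme before substrate addition (80 uM); plates then sit 20 min at ambient temperature, are quenched with 1M NaOH/1M glycine, and read fluorometrically.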
In general terms: The purpose of a counterscreen is to sort out artefacts and off-target activity.

In experiment [20] the target is alpha-glucosidase (Oryza sativa, rice) (UniProt Q653V4). Put plainly: Counterscreen for Glucocerebrosidase Inhibitors: qHTS Assay for Rice alpha-Glucosidase at pH 5.0 (AID 997).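 Note: 0% = full activity with enzyme and -100% = basal without enzyme.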 A digest of the protocol:
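Endpoint fluorogenic assay at pH 5.0: compounds (0.7 nM to 77 uM) titrated against 4 nM rice enzyme and 400 uM 4-MU-alpha-glucoside for 20 min at room temperature; NaOH/glycine stop, read ex 365/em 440 nm, Hill-fitted AC50.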

Sequence of Alpha-galactosidase A (Homo sapiens) (P06280 whole entry, looked up): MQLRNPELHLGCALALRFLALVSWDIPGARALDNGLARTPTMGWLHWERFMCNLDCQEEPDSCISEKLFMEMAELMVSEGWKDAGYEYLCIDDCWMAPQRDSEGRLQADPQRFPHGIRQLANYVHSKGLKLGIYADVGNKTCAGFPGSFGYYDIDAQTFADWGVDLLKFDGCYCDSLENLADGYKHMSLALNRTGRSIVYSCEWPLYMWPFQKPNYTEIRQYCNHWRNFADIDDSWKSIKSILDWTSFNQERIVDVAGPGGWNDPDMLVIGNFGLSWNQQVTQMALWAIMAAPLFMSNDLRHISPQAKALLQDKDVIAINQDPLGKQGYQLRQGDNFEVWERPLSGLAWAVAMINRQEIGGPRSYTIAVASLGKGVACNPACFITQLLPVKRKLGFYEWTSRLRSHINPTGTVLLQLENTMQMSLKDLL
Sequence of Pyruvate kinase (Leishmania mexicana) (Q27686 2-499 E452W): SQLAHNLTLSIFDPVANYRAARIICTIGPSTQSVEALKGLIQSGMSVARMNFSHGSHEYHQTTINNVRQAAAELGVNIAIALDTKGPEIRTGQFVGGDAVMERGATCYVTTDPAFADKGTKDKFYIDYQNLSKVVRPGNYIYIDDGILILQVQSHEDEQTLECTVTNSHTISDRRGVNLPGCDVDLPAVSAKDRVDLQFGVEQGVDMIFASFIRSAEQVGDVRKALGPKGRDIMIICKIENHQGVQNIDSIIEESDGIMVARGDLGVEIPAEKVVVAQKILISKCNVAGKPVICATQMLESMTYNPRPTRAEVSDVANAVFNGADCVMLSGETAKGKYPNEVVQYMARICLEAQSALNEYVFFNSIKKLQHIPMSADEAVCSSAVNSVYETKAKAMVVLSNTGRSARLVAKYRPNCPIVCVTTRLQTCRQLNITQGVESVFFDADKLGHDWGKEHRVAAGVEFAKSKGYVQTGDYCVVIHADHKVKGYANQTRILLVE
Sequence of Cytochrome P450 2C9 (Homo sapiens) (P11712 whole entry, looked up): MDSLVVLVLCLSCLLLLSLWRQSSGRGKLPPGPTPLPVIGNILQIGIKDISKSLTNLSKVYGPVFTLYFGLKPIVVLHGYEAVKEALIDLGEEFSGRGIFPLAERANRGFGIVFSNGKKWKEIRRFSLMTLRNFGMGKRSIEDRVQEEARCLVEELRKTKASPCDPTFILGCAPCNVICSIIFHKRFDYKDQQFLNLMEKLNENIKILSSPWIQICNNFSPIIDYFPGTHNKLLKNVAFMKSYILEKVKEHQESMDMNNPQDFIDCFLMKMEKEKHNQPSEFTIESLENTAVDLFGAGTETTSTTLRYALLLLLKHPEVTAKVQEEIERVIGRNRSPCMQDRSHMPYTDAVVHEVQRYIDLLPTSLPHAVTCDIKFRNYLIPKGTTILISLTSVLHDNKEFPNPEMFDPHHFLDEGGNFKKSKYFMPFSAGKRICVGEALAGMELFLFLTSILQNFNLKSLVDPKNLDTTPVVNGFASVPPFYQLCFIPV
Sequence of Pyruvate kinase PKM (Homo sapiens) (P14618 whole entry, looked up): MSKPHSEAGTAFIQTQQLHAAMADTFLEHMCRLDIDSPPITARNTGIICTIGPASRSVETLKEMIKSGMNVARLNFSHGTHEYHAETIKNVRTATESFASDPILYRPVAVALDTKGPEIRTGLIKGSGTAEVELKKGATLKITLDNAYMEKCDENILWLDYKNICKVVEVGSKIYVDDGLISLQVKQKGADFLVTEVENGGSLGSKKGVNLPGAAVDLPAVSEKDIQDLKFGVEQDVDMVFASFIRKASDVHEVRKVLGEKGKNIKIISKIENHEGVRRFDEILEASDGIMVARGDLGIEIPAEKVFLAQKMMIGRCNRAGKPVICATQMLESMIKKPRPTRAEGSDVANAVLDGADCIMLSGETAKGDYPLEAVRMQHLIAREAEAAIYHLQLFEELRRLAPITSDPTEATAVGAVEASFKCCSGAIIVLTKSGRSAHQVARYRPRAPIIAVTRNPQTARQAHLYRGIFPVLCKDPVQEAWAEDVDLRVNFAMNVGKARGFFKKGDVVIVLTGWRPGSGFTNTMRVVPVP
Sequence of ATP-dependent 6-phosphofructokinase (Trypanosoma brucei brucei) (O15648 whole entry, looked up): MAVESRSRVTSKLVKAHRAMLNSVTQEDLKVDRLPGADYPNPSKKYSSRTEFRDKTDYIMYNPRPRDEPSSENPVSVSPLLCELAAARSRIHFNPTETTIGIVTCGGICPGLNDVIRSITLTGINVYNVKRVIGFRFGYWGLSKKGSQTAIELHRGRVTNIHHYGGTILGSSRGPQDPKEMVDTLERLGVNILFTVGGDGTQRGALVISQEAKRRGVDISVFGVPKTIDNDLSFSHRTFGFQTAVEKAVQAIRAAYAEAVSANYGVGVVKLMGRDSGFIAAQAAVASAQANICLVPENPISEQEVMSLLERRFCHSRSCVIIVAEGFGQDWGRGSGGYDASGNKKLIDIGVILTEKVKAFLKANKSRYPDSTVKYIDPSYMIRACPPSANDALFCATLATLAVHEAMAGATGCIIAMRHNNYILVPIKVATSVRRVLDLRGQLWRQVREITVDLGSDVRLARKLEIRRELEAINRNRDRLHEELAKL

As for `Cc1cccc(CNc2ccnc(-c3ccccc3CN(C)C)n2)c1`, in experiment [1], the activity change, negative = inhibition is 13.9% [at 2.29 µM].

For `CN(C)C(=O)c1ccc(-c2nc(N(C)C)c3ccccc3n2)cc1`, the activity change, negative = inhibition in [1] is 29.4% [at 2.29 µM].

In the case of `O=C(c1cc(C(F)(F)F)cc(C(F)(F)F)c1)N1CCC2(CC1)CCN(c1ncccn1)CC2`, the Potency entry in experiment [1] is “inactive”.

Take `CN1CCCC[C@@H]1CCN1c2ccccc2Sc2ccc(S(C)=O)cc21` (stereo partly drawn): the call in experiment [2] was inactive. Moreover, the Potency result in experiment [3], in experiment [4], in [5], in experiment [6], in experiment [7] and in experiment [8] was “inactive” each time. The Potency result in experiment [9], in experiment [10], in experiment [11], in [12], in experiment [13] and in experiment [14] was “inactive” in each case. The Potency entry in [15] is “inactive”.

Take `COc1ccc2[nH]cc(CCNc3ncnc4ccc(-c5ccc(C(=O)N(C)C)cc5)cc34)c2c1`: the Potency in [1] was 0.251 µM (active).

With `FC(F)(F)c1cc(CN2CC[C@@]3(CCCNC3)C2)cc(C(F)(F)F)c1`, in [1], the Potency result was “inactive”.

As for `COCC(=O)N1CCC2(CC1)CN(Cc1nccs1)C2`, the Potency result in [1] was “inactive”.

Take `O=c1cnc2cnc(N3CCOCC3)nc2n1C[C@H]1CCCO1`: the Potency entry in experiment [1] is “inactive”.

Take `N#CCCn1c(=O)c(-c2ccc(Cl)cc2)nc2cnc(Oc3cccc(Cl)c3)nc21`: the Potency result in experiment [1] is “inactive”.

Turning to `CC(=O)OCC1=C(C(=O)O)N2C(=O)[C@@H](NC(=O)CSc3ccncc3)[C@@H]2SC1`, the compound was called inactive in experiment [16], in experiment [17], in experiment [18], in experiment [19], in experiment [20] and in experiment [2]. In addition, the Potency entry in experiment [3], in experiment [4], in [5], in experiment [6], in experiment [7] and in experiment [8] was “inactive” each time. In addition, the Potency result in [9], in experiment [10], in experiment [11], in experiment [12], in [13] and in [14] was “inactive” in each case. Also, the Potency result in experiment [15] is “inactive”.

For the compound `CC[C@@]12CCCN3CCc4c(n(c5ccccc45)C(=O)C1)[C@H]32`, the outcome in experiment [2] was inactive. The Potency entry in experiment [3], in experiment [4], in experiment [5], in experiment [6], in experiment [7] and in experiment [8] was “inactive” in each case. Also, the Potency result in experiment [9], in experiment [10], in experiment [11], in experiment [12], in experiment [13] and in [14] was “inactive” throughout. In addition, in experiment [15], the Potency result was “inactive”.

On to `CCCN(CCC)C(=O)[C@@H](CCC(=O)O)NC(=O)c1ccccc1`, for which the result in experiment [16], in experiment [17], in experiment [18], in [19], in [20] and in experiment [2] was inactive. Moreover, the Potency entry in [3], in experiment [4], in experiment [5], in [6], in experiment [7] and in experiment [8] was “inactive” each time. Besides, the Potency result in [9], in [10], in experiment [11], in experiment [12], in [13] and in [14] was “inactive” in each case. Also, in experiment [15], the Potency entry was “inactive”.

As to `COc1ccc(-c2nc3cnc(N4CCNCC4)nc3n(C3CC3)c2=O)cc1`, the Potency in experiment [1] is 7.94 µM (active).

As for `CO/N=C(\C(=O)N[C@@H]1C(=O)N2C(C(=O)O)=C(COC(C)=O)CS[C@@H]12)c1csc(N)n1`, the call in experiment [16], in [17], in experiment [19], in experiment [20] and in experiment [2] was inactive. For the same compound, the Potency entry in experiment [3], in experiment [4], in [5], in experiment [6], in experiment [7] and in experiment [8] was “inactive” throughout. Further, the Potency entry in experiment [9], in experiment [10], in experiment [11], in experiment [12], in experiment [13] and in experiment [14] was “inactive” in each case. Besides, the Potency entry in [15] was “inactive”.

Turning to `Cc1cccc(CNc2cc(-c3cccc(NS(C)(=O)=O)c3)ncn2)c1`, the activity change, negative = inhibition in experiment [1] is 33.9% [at 2.29 µM].

On to `CC(C)NC[C@H](O)c1cc(O)cc(O)c1`, for which the compound was called inactive in experiment [16], in experiment [17], in [18], in [19], in experiment [20] and in [2]. Besides, the Potency result in experiment [3], in experiment [4], in [5], in experiment [6], in [7] and in experiment [8] was “inactive” throughout. Further, the Potency result in experiment [9], in experiment [10], in experiment [11], in [12], in experiment [13] and in [14] was “inactive” each time. Also, the Potency result in [15] was “inactive”.
